Drawing on PubChem BioAssay AID623911 (Vanderbilt High Throughput Screening Facility, 2012), this text covers manual score for 73 molecules.

In all, about 2,100 compounds went through this assay and about 770 (37%) were called active. The list shows a part of the results. Values without a mark were called inactive.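 How the source made its calls: active means by-eye trace score of 1 for enhancers or -1 for inhibitors, so actives lie on both sides (some results past the limit were not filed as active); inactive means score 0, or 3 fluorescent, or 4 baseline rise.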

Sequence of G protein-activated inward rectifier potassium channel 2 (Homo sapiens) + G protein-activated inward rectifier potassium channel 1 (Homo sapiens) (P48051 whole entry, looked up): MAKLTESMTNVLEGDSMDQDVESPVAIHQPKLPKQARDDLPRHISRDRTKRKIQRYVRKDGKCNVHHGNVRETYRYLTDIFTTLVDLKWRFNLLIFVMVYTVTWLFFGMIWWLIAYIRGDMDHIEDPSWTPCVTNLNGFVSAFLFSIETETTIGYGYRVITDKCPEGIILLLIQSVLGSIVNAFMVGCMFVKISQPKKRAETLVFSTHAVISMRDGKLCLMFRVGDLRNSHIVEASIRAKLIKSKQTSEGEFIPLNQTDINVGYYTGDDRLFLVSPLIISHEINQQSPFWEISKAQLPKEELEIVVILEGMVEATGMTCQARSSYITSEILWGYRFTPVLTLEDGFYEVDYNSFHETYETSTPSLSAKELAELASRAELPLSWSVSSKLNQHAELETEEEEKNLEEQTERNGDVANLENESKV
Sequence of G protein-activated inward rectifier potassium channel 2 (Homo sapiens) + G protein-activated inward rectifier potassium channel 1 (Homo sapiens) (P48549 whole entry, looked up): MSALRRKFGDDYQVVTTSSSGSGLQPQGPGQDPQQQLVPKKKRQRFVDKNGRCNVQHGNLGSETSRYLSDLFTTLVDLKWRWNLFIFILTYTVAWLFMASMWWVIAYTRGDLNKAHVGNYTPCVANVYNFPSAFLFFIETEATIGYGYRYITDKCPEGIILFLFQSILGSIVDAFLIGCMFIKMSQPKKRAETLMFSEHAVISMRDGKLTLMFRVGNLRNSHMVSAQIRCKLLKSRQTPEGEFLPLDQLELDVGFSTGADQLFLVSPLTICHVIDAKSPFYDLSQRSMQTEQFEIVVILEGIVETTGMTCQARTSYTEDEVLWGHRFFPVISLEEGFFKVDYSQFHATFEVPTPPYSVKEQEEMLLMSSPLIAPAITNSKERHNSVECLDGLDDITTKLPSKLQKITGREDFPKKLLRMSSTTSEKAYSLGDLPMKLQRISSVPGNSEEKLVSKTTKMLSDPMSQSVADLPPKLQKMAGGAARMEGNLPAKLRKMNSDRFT

This test addresses G protein-activated inward rectifier potassium channel 2 (Homo sapiens) + G protein-activated inward rectifier potassium channel 1 (Homo sapiens) (UniProt P48051+P48549). Nature of the test: GIRK1/2 thallium flux modulators, retest, confirmation, cell-based, HEK293 rmGlu8/hGIRK1/2, FluoZin-2 (AID 623911). The conditions noted are these: HEK293 rmGlu8/hGIRK1/2, thallium flux FluoZin-2; actives lie on both sides; glutamate co-added at its EC20 level.
For the molecule `Cc1ccc(-n2[nH]c(C)c(/C=N/c3ccccn3)c2=O)cc1`, the manual score is 0.
Then `COCCNC(=O)CCCCCn1c(=S)[nH]c2ccccc2c1=O`, with 0; and `CCOC(=O)c1ccc(CNCc2ccc(Br)cc2)cc1`, with 0.
Then `Cn1c(NCc2cccc(Br)c2)nc2ccccc21`, with -1 (active); and `CCSc1nnc(NC(=O)CC)s1`, with 0; and `CCCCn1nnc(NC(=S)NC(=O)c2ccc(-c3cccc(Cl)c3Cl)o2)n1`, with 0.5.
Turning to `CC1CCCC(NC(=S)NC(=O)c2cncc(Br)c2)C1C` (stereo not drawn), the manual score was 1 (active).
Turning to `O=C(Nc1cccc(S(=O)(=O)c2cccc(NC(=O)C3CC3)c2)c1)C1CC1`, the manual score was 0.
Then `COc1ccc(Cn2c(=S)[nH]c3ccsc3c2=O)cc1`, with 1 (active); and `O=C(Nc1nnc(-c2ccc(Cl)cc2)o1)c1nc2ccccc2s1`, with 1 (active); and `COc1ccccc1-n1cnnc1SCC(=O)c1cc(C)n(Cc2cccs2)c1C`, with -1 (active).
Under `CCCOC(=O)c1ccc(NC(=O)c2ccoc2C)cc1` stands 0.5.
Then `COC(=O)c1ccc(NC(=O)CSc2nnc(COc3ccccc3)n2C)cc1`, with 3; and `Cc1ccc2nsnc2c1S(=O)(=O)Nc1cccc2nsnc12`, with 1 (active).
As for `CS(=O)(=O)c1ccc2nc(NC(=O)Nc3ccc(Cl)c(Cl)c3)sc2c1`, the manual score is 0.
Under `O=C(NC(=S)Nc1ccc(N2CCCCC2)cc1)c1cccs1` stands 1 (active).
Under `O=C1NC(=S)/C(=C\c2ccc(-c3ccccc3Cl)o2)S1` stands 3.
Turning to `Cc1ccccc1Cn1c(=N)n(CC(=O)c2ccco2)c2ccccc21`, the manual score was -1 (active).
Under `CCOC(=O)C1=NN(C(=O)c2ccccc2)C(O)(c2ccc(C)cc2)C1` (stereo not drawn) stands 1 (active).
Then `CC(=O)c1ccc(N2CCCC2)c(F)c1`, with 0.
In the case of `COc1ccc(S(=O)(=O)NCCC(=O)NC2CCCCCCC2)cc1`, the manual score was 0.
Under `Cc1nc2c(-c3ccccc3)c(C)[nH]n2c(=O)c1Cl` stands 0.
As for `COc1ccc(C(CCNCc2ccccc2F)c2ccc(F)cc2)cc1` (stereo not drawn), the manual score is -1 (active).
Under `COC(=O)C(C)Sc1nc2c(c(=O)n(C)c(=O)n2C)n1Cc1cccc(C)c1` (stereo not drawn) stands 0; under `CCc1nc(N2CCOCC2)c(C#N)c2c1CCCC2`, 0.
Then `CCCCn1c(=S)[nH]c2c(oc3ccc(Cl)cc32)c1=O`, with 1 (active); and `CCN(CC)C(=O)CSc1ncnc2sc(-c3ccccc3)cc12`, with 0; and `Cc1[nH]n(-c2ccccc2)c(=O)c1/C=N/c1ccccn1`, with 0.
Then `C=CCNC(=S)Nc1nc2c(cc1C(=O)OCC)CCCC2`, with 1 (active); and `Cc1cnc(NC(=O)COc2ccccc2Cl)s1`, with 0.
On to `CCC(CC)c1nnc(NC(=O)C2COc3ccccc3O2)s1` (stereo not drawn), for which the manual score was 0.
Then `CCc1cc(C(=O)NNC(=S)Nc2cc(C)ccc2C)cs1`, with 1 (active); and `CCN(CC)c1ccc2c(c1)OC(N)=C(C#N)C2c1cccnc1` (stereo not drawn), with 3; and `O=C(Nc1nc(-c2ccccn2)cs1)c1ccc(Br)s1`, with 0.
Under `COc1ccc(-c2nnc(NC(=O)c3ccc(F)cc3)o2)cc1` stands 1 (active); under `Cc1cc(NC(=O)c2ccccc2Oc2ccccc2)no1`, 0; under `COc1ccc(CNCCC(c2ccc(F)cc2)c2ccc(OC)cc2)cc1` (stereo not drawn), -1 (active).
Then `CC(O)c1nc2ccccc2n1C1CCCCC1` (stereo not drawn), with 0.
Take `CC1(C)Cc2ccccc2-c2nnc(SCC(=O)N3CCN(c4ccccc4)CC3)n21`: the manual score is 0.
Under `COC(=O)[C@H]1CCCN1C(=O)Nc1cccc(Oc2c(F)c(F)c(F)c(F)c2F)c1` stands 0; under `C=CCn1c(=S)[nH]c2ccc(Br)cc2c1=O`, 1 (active); under `CN=C1S/C(=C\c2cc(C)n(-c3ccccc3F)c2C)C(=O)N1C`, 0.
Then `O=c1c2ccccc2nc(SCc2cn3ccsc3n2)n1-c1ccc(F)cc1`, with 0; and `S=c1[nH]nc(CSc2nc3ccccc3s2)n1C1CCCCC1`, with 0.
Then `Cc1ccc(C)c(NC(=S)NNC(=O)c2cc3c(s2)CCC(C)C3)c1` (stereo not drawn), with 1 (active); and `COc1cccc(C(=O)NC(=S)N2CCN(c3ccc(C(F)(F)F)cc3[N+](=O)[O-])CC2)c1`, with 0.5; and `CC(Oc1ccc(Cl)cc1)C(=O)N/N=C/c1ccsc1` (stereo not drawn), with 1 (active).
`O=C(NC(=S)N1CCCc2ccccc21)c1ccc([N+](=O)[O-])cc1`: the manual score is 1 (active).
Under `CCC1=NN(C(=O)c2cccc(Br)c2)C(O)(c2ccc(Br)cc2)C1` (stereo not drawn) stands 0; under `C=CCN(CC=C)C(=S)NC(=O)c1ccc(OC)c(Br)c1`, 1 (active).
Under `O=C1CS/C(=N\C(=O)N2c3ccccc3Sc3ccccc32)N1` stands 0; under `O=C(NC(=S)Nc1ccccc1N1CCCC1)c1ccccc1[N+](=O)[O-]`, 0; under `Cc1[nH]c2ccccc2c1CN1CCc2ccccc2C1`, 0.
`CC(C)CC(=O)Nc1cccc2c1C(=O)N(c1ccccc1)C2=O`: the manual score is -0.5.
Under `CC(=O)c1sc(NC(=O)c2cc(-c3ccccc3)nn2-c2ccccc2)nc1C` stands 1 (active); under `COc1ccc(N/C(C)=C2/C(=O)C(=O)N(CCO)C2c2ccc(Br)cc2)cc1` (stereo not drawn), 0.
Under `Cc1nc2nc(Cc3ccccc3)[nH]n2c(=O)c1Cc1ccccc1` stands 0; under `CCCCN(CCCC)S(=O)(=O)c1ccc(NC(=O)c2ccc([N+](=O)[O-])cc2Cl)cc1`, 0.
Consider `CCOC(=O)Cc1csc(NC(=S)NC(=O)c2ccccc2C)n1`, for which the manual score is 1 (active).
Take `Cc1c(NC(=S)NC(NC(=O)CC(C)C)C(Cl)(Cl)Cl)c(=O)n(-c2ccccc2)n1C` (stereo not drawn): the manual score was 0.
Under `Cc1ccc(OCC(=O)NNC(=O)C(C)Sc2ncnc3sc(C)c(C)c23)cc1` (stereo not drawn) stands 1 (active); under `Cc1cc(NC(=O)CSc2nc3ccccc3c(=O)n2Cc2ccccc2)no1`, 0.
Then `COc1cc(OC)cc(C(=O)Nc2nc(-c3ccccc3)c(-c3ccccc3)o2)c1`, with 0.
Under `Cc1ccc(NC(=O)Cn2cccc2)cc1Cl` stands 0; under `CCCCN(C)C1=CC2=CC(=C(C#N)C#N)CCC2CC1` (stereo not drawn), 3; under `Cc1nccn1CCc1nc(N)nc(N)n1`, 0.
In the case of `Cc1ccc(-c2cnc(NC(=O)CCC(=O)N3CCCCC3)n2C)cc1`, the manual score was 0.
`O=C(NNC(=O)c1cc(-c2ccccc2)n(-c2ccccc2)n1)c1cccc([N+](=O)[O-])c1`: the manual score is 0.
Then `CC(=O)Oc1ccc2c(c1)Oc1cc(OC(C)=O)ccc1C21OC(=O)c2ccccc21`, with 3.
For `CCN(CC)CCN(CC)Cc1ccccc1Br`, the manual score was -1 (active).
Then `CCCC(=O)Nc1ccccc1N1CCN(C(=O)c2ccccc2)CC1`, with -0.5; and `CCn1nc(C(=O)OCC(=O)c2c[nH]c3ccccc23)c2ccccc2c1=O`, with 0; and `CCCc1ccc(OCC(=O)NNC(=S)NC(=O)c2ccco2)cc1`, with 1 (active).
